# Reference: PubChem BioAssay (EPA / NIEHS)
# Results filed as inconclusive are left out. Calls of active or inactive are those of the source. How the source made its calls: active means hit-call score of the fitted dose curve at least 0.9, where 1 is the maximum; inconclusive means response in the unintended direction; inactive means score below 0.9.
# Columns and labels:
# [1] = target: mouse Cholecystokinin, CCK1 Receptor (CCKA), Cckar (gene 12425) (UniProt O08786); experiment: NVS_GPCR_mCCKAPeripheral: NovaScreen (NVS) G Protein-Coupled Receptor Assay for mouse Cholecystokinin, CCK1 Receptor (CCKA) (AID 2283285)
# Outline: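 Radioligand competitive displacement on mouse pancreatic membranes, 2 h incubation; filter-based scintillation counting, loss of signal versus DMSO. Single-concentration screen at 25 uM in duplicate, actives retested in concentration-response up to 50 uM.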
# [2] = target: human Opioid Receptor Delta 1 (Opiate D1), OPRD1 (gene 4985) (UniProt P41143); experiment: NVS_GPCR_hOpiate_D1: NovaScreen (NVS) G Protein-Coupled Receptor Assay for human Opioid Receptor Delta 1 (Opiate D1) (AID 2283280)
# Outline: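 Radioligand displacement on membranes from CHO cells expressing the receptor, read by filter scintillation counting 1 h after dosing. Duplicate single-point screen at 25 uM, then concentration series for actives; loss of signal versus DMSO.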
# [3] = target: human Orphanin, Opioid Related Nociceptin Receptor 1 (ORL1), OPRL1 (gene 4987) (UniProt P41146); experiment: NVS_GPCR_hORL1: NovaScreen (NVS) G Protein-Coupled Receptor Assay for human Orphanin, Opioid Related Nociceptin Receptor 1 (ORL1) (AID 2283283)
# Outline: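 Filter-based radioligand displacement with receptor extracted from HEK293 cells, read 1 hour after dosing by scintillation counting. Duplicate single-point screen at 25 uM; qualifying chemicals then run in concentration-response to 50 uM, analysed relative to DMSO.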
# [4] = target: Neuropeptide Y receptor type 2 (Homo sapiens) (UniProt P49146); experiment: NVS_GPCR_hNPY2: NovaScreen (NVS) G Protein-Coupled Receptor Assay for human Neuropeptide Receptor Y2 (NPY2) (AID 2283277)
# Outline: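 Radioligand binding on membranes extracted from SK-N-MC cells, cell-free, read 1 h after dosing by filter-based scintillation counting. Loss of signal vs DMSO. Primary screen in duplicate at 25 uM; actives followed up in concentration-response up to 50 uM.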
# [5] = target: human Neurokinin, NK2 Receptor, TACR2 (gene 6865) (UniProt P21452); experiment: NVS_GPCR_hNK2: NovaScreen (NVS) G Protein-Coupled Receptor Assay for human Neurokinin, NK2 Receptor (AID 2283278);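 further: actives reduce bound radioligand signal relative to DMSO baseline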
# Outline: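 CHO-derived membrane protein, radioligand displacement, filter scintillation read at 4 h post-dose. Single-point 25 uM in duplicate, then concentration series for actives; DMSO as negative control.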
# [6] = target: human Thromboxane A2 Receptor (TXA2), TBXA2R (gene 6915) (UniProt P21731); experiment: NVS_GPCR_hTXA2: NovaScreen (NVS) G Protein-Coupled Receptor Assay for human Thromboxane A2 Receptor (TXA2) (AID 2283282);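 further: actives reduce bound radioligand signal relative to DMSO baseline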
# Outline: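 Human platelet-derived receptor preparation incubated with test chemical and radiolabelled ligand for 1 hour, cell-free. Bound label was separated by filtration and counted; displacement relative to DMSO controls gave activity, screened at 25 uM, then titrated.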
# [7] = target: human Vasopressin 1A Receptor (V1A), AVPR1A (gene 552) (UniProt P37288); experiment: NVS_GPCR_hV1A: NovaScreen (NVS) G Protein-Coupled Receptor Assay for human Vasopressin 1A Receptor (V1A) (AID 2283284)
# Outline: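 Cell-free radioligand displacement on human platelet preparations, 1.5 h incubation, filter-based scintillation counting. Chemicals first tested in duplicate at 25 uM; actives then run in concentration-response up to 50 uM, loss of signal fitted against DMSO.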
# [8] = target: rat Serotonin, 5-Hydroxytryptamine Receptor 1 (5HT1), Non-Selective Binding, Htr1a (gene 24473) (UniProt P19327); experiment: NVS_GPCR_r5HT1_NonSelective: NovaScreen (NVS) G Protein-Coupled Receptor Assay for rat Serotonin, 5-Hydroxytryptamine Receptor 1 (5HT1), Non-Selective Binding (AID 2283286)
# Outline: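 Rat cortical membranes, radioligand displacement, 1 h incubation, read by filter scintillation. Primary screen in duplicate at 25 uM. Hits (e.g. ≥30% inhibition) went to concentration-response up to 50 uM, fitted as loss of binding versus DMSO.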
# human Opioid Receptor Delta 1 (Opiate D1), OPRD1 (gene 4985), sequence (P41143 whole entry, looked up): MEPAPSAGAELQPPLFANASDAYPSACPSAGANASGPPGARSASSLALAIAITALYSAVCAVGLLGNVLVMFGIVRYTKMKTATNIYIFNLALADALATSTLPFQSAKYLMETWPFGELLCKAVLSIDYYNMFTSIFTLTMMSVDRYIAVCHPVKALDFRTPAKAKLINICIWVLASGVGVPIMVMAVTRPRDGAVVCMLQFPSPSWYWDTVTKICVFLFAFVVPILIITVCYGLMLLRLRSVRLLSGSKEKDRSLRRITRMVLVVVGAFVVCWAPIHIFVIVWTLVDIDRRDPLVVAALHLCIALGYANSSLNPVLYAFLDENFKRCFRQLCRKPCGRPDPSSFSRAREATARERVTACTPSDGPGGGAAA
# human Thromboxane A2 Receptor (TXA2), TBXA2R (gene 6915), sequence (P21731 whole entry, looked up): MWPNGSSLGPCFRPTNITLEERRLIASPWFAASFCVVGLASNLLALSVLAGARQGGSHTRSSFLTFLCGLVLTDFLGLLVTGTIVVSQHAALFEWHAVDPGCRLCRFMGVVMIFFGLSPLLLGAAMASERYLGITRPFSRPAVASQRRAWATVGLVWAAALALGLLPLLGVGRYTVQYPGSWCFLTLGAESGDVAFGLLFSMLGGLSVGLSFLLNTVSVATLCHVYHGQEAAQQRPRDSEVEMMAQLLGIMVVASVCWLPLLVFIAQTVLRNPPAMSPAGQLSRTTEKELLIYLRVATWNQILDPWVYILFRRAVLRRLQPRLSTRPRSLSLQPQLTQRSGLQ
# mouse Cholecystokinin, CCK1 Receptor (CCKA), Cckar (gene 12425), sequence (O08786 whole entry, looked up): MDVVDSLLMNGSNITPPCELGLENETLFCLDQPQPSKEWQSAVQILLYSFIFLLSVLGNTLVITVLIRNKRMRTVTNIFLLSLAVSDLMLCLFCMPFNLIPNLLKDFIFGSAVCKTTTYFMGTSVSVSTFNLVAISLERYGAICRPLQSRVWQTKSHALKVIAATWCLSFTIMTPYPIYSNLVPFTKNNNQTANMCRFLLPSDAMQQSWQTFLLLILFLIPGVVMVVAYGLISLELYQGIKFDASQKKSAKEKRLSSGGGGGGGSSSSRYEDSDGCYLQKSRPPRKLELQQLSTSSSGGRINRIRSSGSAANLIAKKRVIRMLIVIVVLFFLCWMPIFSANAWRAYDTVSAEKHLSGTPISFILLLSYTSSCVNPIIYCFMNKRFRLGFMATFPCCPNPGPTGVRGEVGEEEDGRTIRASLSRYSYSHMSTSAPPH
# human Neurokinin, NK2 Receptor, TACR2 (gene 6865), sequence (P21452 whole entry, looked up): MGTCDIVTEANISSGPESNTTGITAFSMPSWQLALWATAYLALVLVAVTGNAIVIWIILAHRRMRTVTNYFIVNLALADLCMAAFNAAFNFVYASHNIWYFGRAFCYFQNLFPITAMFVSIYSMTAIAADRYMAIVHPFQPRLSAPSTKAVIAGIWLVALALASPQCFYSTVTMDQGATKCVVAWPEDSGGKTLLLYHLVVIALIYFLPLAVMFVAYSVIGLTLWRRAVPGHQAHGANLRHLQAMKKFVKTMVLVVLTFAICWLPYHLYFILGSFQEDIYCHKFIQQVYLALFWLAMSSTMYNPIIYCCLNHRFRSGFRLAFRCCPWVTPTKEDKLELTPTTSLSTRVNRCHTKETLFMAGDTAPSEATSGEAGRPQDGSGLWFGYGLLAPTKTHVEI
# human Orphanin, Opioid Related Nociceptin Receptor 1 (ORL1), OPRL1 (gene 4987), sequence (P41146 whole entry, looked up): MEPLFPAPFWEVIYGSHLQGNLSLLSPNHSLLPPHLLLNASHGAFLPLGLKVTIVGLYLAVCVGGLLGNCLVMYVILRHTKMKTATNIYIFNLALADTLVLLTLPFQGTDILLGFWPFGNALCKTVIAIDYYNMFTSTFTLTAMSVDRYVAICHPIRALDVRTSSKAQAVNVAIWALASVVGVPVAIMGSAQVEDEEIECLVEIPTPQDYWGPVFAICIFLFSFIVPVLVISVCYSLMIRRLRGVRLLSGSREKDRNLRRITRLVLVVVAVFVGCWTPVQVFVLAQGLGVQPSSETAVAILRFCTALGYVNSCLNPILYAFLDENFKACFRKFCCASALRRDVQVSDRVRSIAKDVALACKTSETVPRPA
# rat Serotonin, 5-Hydroxytryptamine Receptor 1 (5HT1), Non-Selective Binding, Htr1a (gene 24473), sequence (P19327 whole entry, looked up): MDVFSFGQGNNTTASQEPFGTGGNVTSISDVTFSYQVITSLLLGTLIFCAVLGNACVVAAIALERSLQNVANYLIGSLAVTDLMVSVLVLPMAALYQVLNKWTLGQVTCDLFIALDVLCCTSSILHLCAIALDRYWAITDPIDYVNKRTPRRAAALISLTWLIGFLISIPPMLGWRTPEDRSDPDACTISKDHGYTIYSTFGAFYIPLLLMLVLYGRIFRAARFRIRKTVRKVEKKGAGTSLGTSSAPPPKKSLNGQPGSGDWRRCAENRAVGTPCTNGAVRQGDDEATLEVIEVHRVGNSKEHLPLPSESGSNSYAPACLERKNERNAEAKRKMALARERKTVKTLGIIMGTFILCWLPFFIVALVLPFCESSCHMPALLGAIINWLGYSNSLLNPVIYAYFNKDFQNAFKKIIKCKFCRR
# human Vasopressin 1A Receptor (V1A), AVPR1A (gene 552), sequence (P37288 whole entry, looked up): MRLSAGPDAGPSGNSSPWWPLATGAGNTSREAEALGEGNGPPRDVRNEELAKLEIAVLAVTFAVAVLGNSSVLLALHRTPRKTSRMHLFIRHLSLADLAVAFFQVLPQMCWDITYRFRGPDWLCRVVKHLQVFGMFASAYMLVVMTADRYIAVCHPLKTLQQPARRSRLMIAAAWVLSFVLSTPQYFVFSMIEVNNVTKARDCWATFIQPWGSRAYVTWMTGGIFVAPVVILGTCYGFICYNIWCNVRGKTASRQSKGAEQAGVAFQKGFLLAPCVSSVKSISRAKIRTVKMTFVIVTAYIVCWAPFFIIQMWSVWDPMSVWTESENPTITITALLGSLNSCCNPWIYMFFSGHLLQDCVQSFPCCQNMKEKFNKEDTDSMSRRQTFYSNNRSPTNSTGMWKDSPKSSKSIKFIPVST
# Neuropeptide Y receptor type 2 (Homo sapiens), sequence (P49146 whole entry, looked up): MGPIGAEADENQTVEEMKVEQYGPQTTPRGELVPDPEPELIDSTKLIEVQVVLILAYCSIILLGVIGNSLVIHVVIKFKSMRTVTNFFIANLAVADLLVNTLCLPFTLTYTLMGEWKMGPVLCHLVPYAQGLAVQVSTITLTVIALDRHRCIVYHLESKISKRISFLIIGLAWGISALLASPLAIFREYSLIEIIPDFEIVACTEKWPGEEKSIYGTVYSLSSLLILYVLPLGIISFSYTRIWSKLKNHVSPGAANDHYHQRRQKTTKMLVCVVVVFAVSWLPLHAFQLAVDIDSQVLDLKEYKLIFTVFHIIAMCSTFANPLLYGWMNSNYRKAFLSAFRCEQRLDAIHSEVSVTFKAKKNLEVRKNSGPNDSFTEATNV
smiles,measurement,setting,value
CN(C)[C@@H]1C(=O)C(C(N)=O)=C(O)[C@@]2(O)C(=O)C3=C(O)c4c(O)cccc4[C@@](C)(O)[C@H]3C[C@@H]12,AC50,[1],25 µM (active)
CCCCCOC(=O)c1ccccc1C(=O)OCCCCC,outcome,[2],inactive
same,outcome,[3],inactive
same,outcome,[1],inactive
CCC[CH2][Sn]([Cl])([CH2]CCC)[CH2]CCC,AC50,[4],10.3 µM (active)
same,AC50,[5],1.08 µM (active)
same,AC50,[2],0.593 µM (active)
same,AC50,[6],1.77 µM (active)
same,AC50,[3],1.21 µM (active)
same,AC50,[7],7.85 µM (active)
same,AC50,[1],0.228 µM (active)
same,AC50,[8],17.2 µM (active)
Oc1ccc2ccc3cccc4ccc1c2c34,outcome,[5],inactive
same,outcome,[6],inactive
COP(=S)(OC)SCN1C(=O)c2ccccc2C1=O,AC50,[5],8.63 µM (active)
same,outcome,[2],inactive
same,AC50,[3],44.4 µM (active)
same,outcome,[8],inactive
Nc1cc(Cl)cc(C(=O)O)c1Cl,outcome,[6],inactive
